Screening results as filed in PubChem BioAssay.
VDR inhibitor – inhibitors of human vitamin D receptor | Potency, µM, inactives show max response, negative = inhibition, usual class: inhibitors | AID 504847 | actives 0.93% (n = 400,000) | VDR-SRC2-3 peptide fluorescence polarization, 2 h; also: potency is read from the fitted curve at half-maximal effect; % is scaled to controls: 0 for no effect and ±100 for the full control effect
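Reagent solutions, kept cold and dark, are dispensed first; compounds are then pinned in at 23 nl, plates briefly spun, and incubated 2 h at ambient temperature. Inhibition of VDR–SRC2-3 peptide binding is read by fluorescence polarization.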
TrxR1 inh – blocks rat thioredoxin reductase 1; Potency, µM (titrated, usually from 114 µM), without a hit: top-dose activity change, negative = inhibition, hits mostly inhibitors; recombinant rTrxR1, NADPH fluorescence consumption, selenite substrate; actives 1% (n = 390,000); also: potency is read from the fitted curve at half-maximal effect; % is scaled to controls: 0 for no effect and ±100 for the full control effect; nearly all actives have a fitted effect of over 65% in size
Target sequence (O89049 whole entry, looked up): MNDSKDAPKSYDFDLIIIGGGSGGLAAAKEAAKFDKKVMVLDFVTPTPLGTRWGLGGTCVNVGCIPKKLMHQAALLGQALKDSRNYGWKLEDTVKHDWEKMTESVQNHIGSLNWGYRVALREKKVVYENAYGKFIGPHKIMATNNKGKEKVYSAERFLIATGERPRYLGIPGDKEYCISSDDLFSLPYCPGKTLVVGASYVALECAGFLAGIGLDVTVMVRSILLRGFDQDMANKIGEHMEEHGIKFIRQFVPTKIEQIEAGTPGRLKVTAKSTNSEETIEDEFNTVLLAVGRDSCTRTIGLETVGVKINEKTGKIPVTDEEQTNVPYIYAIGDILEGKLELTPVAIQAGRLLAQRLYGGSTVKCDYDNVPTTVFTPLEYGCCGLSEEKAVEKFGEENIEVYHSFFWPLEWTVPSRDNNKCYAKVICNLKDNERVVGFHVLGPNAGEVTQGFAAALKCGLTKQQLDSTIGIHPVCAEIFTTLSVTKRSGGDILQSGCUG
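Rat TrxR1 (90 nM in the dispensed reagent) was pre-reduced with 400 uM NADPH for 5 min at room temperature, then incubated with compound for 15 min. After 400 uM selenite was added, NADPH fluorescence (Ex 340/Em 450 nm) was followed for 8 min.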
TrxR1 substrate – is turned over as a substrate by rat TrxR1; purified TrxR1 substrate turnover, NADPH consumption readout; Potency, µM (top dose mostly 114 µM), without a hit: at the top dose activity change, negative = substrate turnover; actives 0.01% (n = 390,000); AID 588456; also: potency is read from the fitted curve at half-maximal effect; % is scaled to controls: 0 for no effect and ±100 for the full control effect; nearly all actives have a fitted effect of over 50% in size
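Rat TrxR1, dispensed at 90 nM, was prereduced with 400 uM NADPH (final) for 5 min at ~22 deg C, then incubated with compound 15 min before 400 uM selenite. A first-read NADPH fluorescence drop versus no-compound background flagged substrates.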
Sfp PPTase inh – blocks B. subtilis Sfp PPTase activity | AID 1490 | actives 3.5% (n = 310,000) | Biochemical Sfp PPTase activity, qHTS | Q9F4F7 | Potency, µM, for the others: largest response in the series, negative = inhibition, actives largely listed as inhibitors;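 also: the enzyme is Sfp with the accession as filed and its product quenches rhodamine fluorescence; potency is read from the fitted curve at half-maximal effect; 0% = enzyme reaction without inhibitor and -100% = no enzyme wells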
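Fluorescence-quenching assay with 15 nM Sfp, 5 uM rhodamine-CoA and 12.5 uM BHQ-2-labelled ybbR peptide in pH 7.6 Hepes/MgCl2 buffer. Enzyme was pre-incubated with compound for 15 min at room temperature. Rate was taken from the 30-min fluorescence change (525/598 nm).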
GCN5L2 inh-1 – blocks human GCN5L2 histone acetyltransferase. AID 504327. actives 0.21% (n = 390,000). Potency, µM (series often up to 58.9 µM), for the others: at the top dose activity change, negative = inhibition, usual class: inhibitors. Q92830. GCN5L2 HAT assay, ThioGlo1 CoA-SH fluorescence; also: potency is read from the fitted curve at half-maximal effect; % is scaled to controls: 0 for no effect and ±100 for the full control effect
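ThioGlo1-coupled HAT assay: 20nM GCN5L2, 70uM acetyl-CoA, 75uM H3(1-25) peptide, pH 7.5. Fluorescence read at 340/540nm at start and after 20 min at room temperature.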
GLS inhibitor – inhibitors of human glutaminase (GLS). GLS enzymatic activity, qHTS titration. Potency, µM (titrated, usually from 45.5 µM), for inactives: top-dose activity change, negative = inhibition, hits mostly inhibitors. actives 0.21% (n = 410,000); also: potency is read from the fitted curve at half-maximal effect; % is scaled to controls: 0 for no effect and ±100 for the full control effect
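hKGA in 45 mM KH2PO4 pH 8.2, 0.02% Tween-20 with pin-transferred compounds; 1 mM L-glutamine (stock) plus glutamate oxidase/HRP/Amplex Red coupling added. Fluorescence read initially and after 30 min at RT.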
GCN5L2 inh-2 – human KAT2A HAT inhibition, hit confirmation; shares compounds with GCN5L2 inh-1; GCN5L2 HAT, ThioGlo1 CoA fluorescence, 20 min; Potency, µM, hits mostly inhibitors; actives 70% (n = 140); AID 588347
The depositor's hits bear a star; ? = inconclusive; / = not tested or not shown; [ ] = another dose, or the depositor's remark. The list is not random: actives were taken first. Their share in the collection is about 3.8%. Calls follow the shape of the dose curve; as a rule, active = well fitted curve in the direction sought with a large enough effect; inconclusive = small, poorly fitted or top-dose-only effect, or another doubt; inactive = no such curve, though single readings can be large; an effect the other way counts as inactive or inconclusive.

SMILES	VDR inhibitor	TrxR1 inh	TrxR1 substrate	Sfp PPTase inh	GCN5L2 inh-1	GLS inhibitor	GCN5L2 inh-2
Cc1ccc(S(=O)(=O)/N=C2/NC(=O)/C(=C\c3cc(Br)cc(Br)c3O)S2)cc1	50µM*	-24%	-12%	?	16µM*	?	11*
N#C/C(=C\c1ccc(O)c(O)c1)C(=O)NCCc1ccccc1	?	?	5%[57.1 µM]	/	-19%	-1%	/
Cc1noc(NS(=O)(=O)c2ccc(NC(=O)c3ccc(F)cc3)cc2)c1C	4%	2%	-5%	/	2%	10%	/
COc1ccc2cc(-c3cc(C(=O)O)c4ccccc4n3)ccc2c1	-3%	-8%	36%	9%	?	18%	?
O=C(c1cccc(C(F)(F)F)c1)C1CCCN(C(=O)CN2CCCC2=O)C1 (stereo not drawn)	6%	4%	5%	?	-3%	-2%	/
Cc1ccc(-c2nnc(-c3ccc(Br)cc3)o2)o1	15%	-10%[57.1 µM]	32%	24%	0%	-10%	/
COc1ccc(/C=N/NC(=O)Cn2cnc3c2c(=O)n(C)c(=O)n3C)cc1	9%	-20%	-21%	18%	0%	7%	/
O=C(O)CCc1nn2cc(-c3ccccc3)nc2[nH]c1=O	-12%	1%	186%	-15%	?	-5%	32*
CN(CC(=O)Nc1ccccc1Cl)C(=O)COC(=O)c1ccc(S(=O)(=O)C(F)F)cc1	-2%	-10%[57.1 µM]	-6%[57.1 µM]	/	0%	-5%	/
Nc1ccc(Oc2ccc([N+](=O)[O-])cc2[N+](=O)[O-])cc1	1%	25%[57.1 µM]	2%[57.1 µM]	-12%	-5%	13%	/
COC(=O)c1cc(NC(=O)CC2CCCC2)cc(C(=O)OC)c1	-4%	5%	-1%	18%	-5%	3%	/
CC(C)CCN1C(=O)c2ccc(C(=O)Nc3ccc(Br)cc3C(=O)O)cc2C1=O	79µM*	24%	-8%	-7%	35µM*	1%	20*
CCCCCCCCCCCCCCCCCCc1ccc(C(=O)/C=C/C(=O)O)cc1	?	/	/	-3%	-4%	/	/
COc1ccc(OC)c(/C=C/C(=O)Nc2cccc(S(=O)(=O)NC3=NCCCCC3)c2)c1	-6%	103%	125%	/	32µM*	0%	32*
O=C(Nc1cccc(C(F)(F)F)c1)c1ccc2nc(-c3ccco3)c(-c3ccco3)nc2c1	20µM*	5µM*	-5%	28µM*	?	?	18*
Cc1cccc(C)c1-n1cccc1/C=C1\SC(=S)N(c2cccc(C(=O)O)c2)C1=O	?	13%[57.1 µM]	-18%[57.1 µM]	40µM*	32µM*	-14%	20*
CCOC(=O)CN1C(=O)C(O)(CC(=O)c2cccc(OC)c2)c2ccccc21 (stereo not drawn)	15%	23%	9%[0.457 µM]	0%	-5%	-3%	/
O=C(O)c1cc(-c2ccc(-c3ccc(F)cc3)o2)nc2ccccc12	?	-7%	103%	3.5µM*	?	11%	20*
CC(C)(O)C1Cc2cc(/C=C/C(=O)O)c(O)cc2O1 (stereo not drawn)	?	?	8%[57.1 µM]	6.3µM*	10µM*	3%	9.1*
CC(=O)N1CCN(C(=O)c2ccc(S(=O)(=O)Nc3ccccc3Cl)cc2)CC1	1%	-1%[57.1 µM]	-2%[57.1 µM]	/	-4%	-5%	/
O=C(CNC(=O)C1COc2ccccc2O1)N/N=C/c1ccc([N+](=O)[O-])cc1 (stereo not drawn)	-11%	21%[0.0914 µM]	14%[0.0914 µM]	4%	-7%	0%	/
Cc1ccc(S(=O)(=O)N2[C@@H](c3ccccc3F)C(C(=O)O)=CC[C@H]2c2ccc(Cl)c(Cl)c2)cc1	-3%	5%[57.1 µM]	5%	/	28µM*	18%	?
O=C(Cn1c(=O)n(Cc2ccco2)c(=O)c2c3c(sc21)CCCC3)Nc1ccccc1	-10%	-40%	4%[57.1 µM]	?	-8%	-16%	/
N#Cc1c(-c2ccccc2)nc(SCc2cccc(Cl)c2)[nH]c1=O	-9%	-3%[57.1 µM]	6%[57.1 µM]	1%	?	-19%	18*
